Sampled rows, rich in hits. Any-hit rate of the full collection: about 0.86%.
TAR Tat displ: HIV-1 TAR-Tat binding disruption; z-score (concentration not given with the values); HIV-1 TAR RNA, Tat peptide displacement FRET; stronger effect = higher value; actives 0.6% (n = 100,000); active means z-score of 3 or more in at least 2 runs
CDC25B CDK2 inh: human CDC25B-CDK2/CyclinA binding inhibition | P30305+P24941 | HTRF CDC25B-CDK2/CyclinA binding, anti-His/anti-Flag; stronger effect = higher value | z-score (test concentration not listed) | actives 0.72% (n = 94,000) | AID 1259370; in the data active means z-score above about 3.2
Hits are given with their value; - = inactive; . = not tested or not shown.

SMILES	TAR Tat displ	CDC25B CDK2 inh
COC(=O)C(C)Sc1nnc(CSc2ncccn2)n1-c1ccc(OC)cc1 (stereo not drawn)	-	-
CCc1cc2c(=O)oc(-c3ccccc3)nc2s1	-	-
COc1cccc2c1c(NC(=O)c1cc(C)oc1C)nn2C	.	-
Cc1cccc(S(=O)(=O)Nc2cc(-c3cn4ccc(C)cc4n3)ccc2C)c1	-	-
O=C(CN1C(=O)c2cccc3cccc1c23)NCc1ccccn1	-	-
CC(=O)N1c2ccc(S(=O)(=O)N3CCCC3)cc2CC1C(=O)NCc1ccc2c(c1)OCO2 (stereo not drawn)	-	.
CCc1ccc(-c2cc(C)no2)cc1S(=O)(=O)Nc1ccc(F)c(Cl)c1	-	.
CCOC(=O)c1c(NC(=O)c2csnn2)sc2c1CCCC2	-	-
CC(C)Cn1cc(NC(=O)Nc2cc(F)ccc2F)c2ccccc2c1=O	-	.
N#CC1=C2SCN(c3ccccc3)CN2C(=O)CC1c1ccc(Br)cc1 (stereo not drawn)	-	3.95
O=C1CC(CSc2nccc(-c3cccnc3)n2)=NN1c1ccc(Cl)cc1	.	-
CCOc1cc(-c2cc(C(=O)O)c3c(-c4ccc(OC)cc4)[nH]nc3n2)ccc1O	-	-
O=C1CN(Cc2ccccc2F)S(=O)(=O)c2ccccc2N1Cc1ccccc1	9.4	.
Cn1c(=O)oc2cc(NS(=O)(=O)c3cccc(Cl)c3)ccc21	-	.
O=C(O)c1ccc(Nc2cc(N3CCOCC3)c3noc4c3c2C(=O)c2ccccc2-4)cc1	32	11
COc1ccc(Nc2ncnc3onc(-c4ccccc4OC)c23)c(OC)c1	-	.
COc1ccc(C2CC(=O)N3CN(Cc4ccco4)CSC3=C2C#N)c(OC)c1 (stereo not drawn)	-	5.9
CCOC(=O)C1CCCN(c2cc(NCC(C)C)c3c4c(onc24)-c2ccccc2C3=O)C1 (stereo not drawn)	-	-
O=C(c1cc(O)c(O)c(O)c1)c1ccc(O)c(O)c1O	32.5	.
CCCN1CCN(c2cc(NCc3ccco3)c3c4c(onc24)-c2ccccc2C3=O)CC1	-	-
O=C(NCc1ccc(Cl)cc1)Nc1ccc2snnc2c1	-	-
Fc1ccc(-c2csc3ncnc(NC4CCN(Cc5ccccc5)CC4)c23)cc1	-	.
Cc1ccc(C(=O)c2cnc3cc4c(cc3c2N2CCC(C(N)=O)CC2)OCO4)cc1C	17	-
Cc1ccc(C)n1-c1ccc(Cl)cc1C(=O)O	14.3	-
Nc1c(-c2nc(-c3ccc(Br)cc3)no2)nnn1-c1ccc(F)cc1F	-	.
SMILES	TAR Tat displ	CDC25B CDK2 inh
COc1ccc(C2CC(=O)N3CN(C4CCCC4)CSC3=C2C#N)cc1 (stereo not drawn)	-	5.5
COCCN1C(=O)c2oc3cc(C)cc(C)c3c(=O)c2C1c1ccc(O)c(OC)c1 (stereo not drawn)	-	-
Cc1c(C(=O)CC#N)sc2ccc(Cl)cc12	.	-
Cc1cccc(C2C(C#N)=C3N=C(N)c4ccccc4N3C3=C2C(=O)CCC3)c1 (stereo not drawn)	-	-
COc1ccc(S(=O)(=O)N2CCN(c3cc(N4CCCCC4)nc(C)n3)CC2)cc1C	-	-
O=C1CCN(c2cc(Nc3cccc(F)c3)c3c4c(onc24)-c2ccccc2C3=O)CC1	17	7.8
Cc1ccc(S(=O)(=O)Nc2cc(S(=O)(=O)c3ccc(C)cc3)c(O)c3cccnc23)cc1	-	-
O=CC(C=Nc1ccc(Cl)cn1)[N+](=O)[O-] (stereo not drawn)	.	4.3
COc1cc(C2CC(=O)N3CN(Cc4ccco4)CSC3=C2C#N)ccc1O (stereo not drawn)	-	4.9
CCOc1c(Br)cc(CNc2ccc3[nH]c(=O)[nH]c3c2)cc1OC	-	8.5
Cc1ccccc1CN1CCc2nc(N3CCC(C)CC3)ncc2C1	-	.
COc1cc(CNc2ccc3[nH]c(=O)[nH]c3c2)cc(Br)c1OC	-	8.7
Cc1ccc(CN(C(=O)c2cc(-c3ccc4c(c3)OCCO4)on2)C2CCS(=O)(=O)C2)cc1 (stereo not drawn)	-	-
Cc1cc(C)n(CC(C)O)c(=O)c1C#N (stereo not drawn)	-	16
Cc1ccc(C(CNC(=O)c2oc3cc(C)c(C)cc3c2C)N(C)C)o1 (stereo not drawn)	-	-
O=C(NCCSCc1ccc(Cl)cc1)c1c(F)cccc1F	.	-
CC(=O)N1c2ccc(S(=O)(=O)N3CCCCC3)cc2CC1C(=O)N1CCC(C)CC1 (stereo not drawn)	-	.
O=C(O)c1cc(O)ccc1O	-	.
Cc1cc2nc(CSc3ccc(N)cc3)c(=O)[nH]c2cc1C	18.9	.
CC(=O)NCCNC(=O)c1ccc2c(=O)[nH]c3c(C(=O)NC4CCCC4)sc(=S)n3c2c1	-	.
O=C(CCN1C(=O)c2cccnc2C1=O)NCc1ccco1	.	-
Cc1nc2nc[nH]n2c(=O)c1NS(=O)(=O)c1ccc(N2CCCC2=O)cc1	-	-
COc1cccc([C@@H]2Nc3ccc(C(=O)O)cc3[C@@H]3C=CC[C@@H]32)c1OC	-	-
CCOC(=O)c1sc2nc(C)nc(Oc3ccc(OCC)cc3)c2c1C	-	.
O=C(Cc1cccs1)Nc1ccc2[nH]c(=O)[nH]c2c1	-	.

Compound activity as filed in PubChem BioAssay.
